Laboratory results as given in PubChem BioAssay (NCI).
The panel holds about 79,000 compounds, 15% with a hit somewhere; the sample as a whole holds those more often. Active and inactive are the calls of the source. No stated cut-off is given here; in the data, active means growth inhibition above about 70%; inactive means the rest.

test: NCI Yeast Anticancer Drug Screen. Data for the rad50 strain (AID 155);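 further: 0% = growth of vehicle-only cultures of the same strain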; conditions: S. cerevisiae rad50 strain growth inhibition; at 50.0 µM (retest, dose inferred, filed as 5.0); hits give high values
Procedure, shortened: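 DNA repair mutant yeast, compound exposure, growth read-out; inhibition is taken relative to vehicle.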

SMILES	growth inhibition
COc1cc(/C=C/c2cc[n+](C)cc2)ccc1O	-14% (inactive)
COc1cc(C2c3cc4c(cc3C(OC3CCCCO3)C3COC(=O)C23)OCO4)cc(OC)c1OC (stereo not given)	19% (inactive)
O=S(=O)(N/N=C/c1ccc(Cl)cc1Cl)c1ccccc1	-11% (inactive)
Cc1ccc(C(=O)/C(Cl)=N/O)cc1	99% (active)
Cc1ccnc(NS(=O)(=O)c2ccc(N=Cc3c4ccccc4nc4cc(Cl)ccc34)cc2)n1	15% (inactive)
COc1cc(CCN=Cc2cc(Cl)cc(Cl)c2O)c([N+](=O)[O-])cc1OC	74% (active)
COc1ccc(C(C)c2cc3c(cc2OC/C(C)=N/NC(N)=O)OCO3)cc1 (stereo not given)	93% (active)
C/C(CCC1CCc2ccccc2C1)=N\NC(N)=O (stereo not given)	-8% (inactive)
Cc1nc(C(N)=S)sc1C(=O)CC(=O)C(=O)Nc1nc2ccccc2[nH]1	-9% (inactive)
Clc1ccc([O][In]([O]c2ccc(Cl)cn2)[O]c2ccc(Cl)cn2)nc1	1% (inactive)
Cc1ccc(S(=O)(=O)C(=S)Sc2ccccc2)cc1	82% (active)
Fc1ccc2[nH]ccc2c1	41% (inactive)
C(=C/c1ccccc1)/C=N/Nc1ccccc1	-112% (inactive)
O=S1(=O)CC2C1C1(Cl)OC2(Cl)c2ccccc21 (stereo not given)	13% (inactive)
CCCNC(=O)C(=O)NNc1ccccc1	64% (inactive)
C/C(=N/O)c1cccc(C(F)(F)F)c1	-146% (inactive)
COC1=CC(=O)c2c(O)c3c(c(O)c2C1=O)OC1(Oc2c(cc4cc(C)oc(=O)c4c2O)CC1O)C3O (stereo not given)	97% (active)
CC(C)C1/C(=N/O)CC(c2ccccc2)N(N=O)C1c1ccccc1 (stereo not given)	97% (active)
Cc1c(N)nc(C2CC(=O)N2CC(N)C(N)=O)nc1C(=O)NC(C(=O)NC(C)C(O)C(C)C(=O)NC(C(=O)NCCc1nc(-c2nc(C(=O)NCCCNC3CCCC3)cs2)cs1)C(C)O)C(OC1OC(CO)C(O)C(O)C1OC1OC(CO)C(O)C(OC(N)=O)C1O)c1cnc[nH]1 (stereo not given)	99% (active)
CCOC(=O)C1(Br)CCN(S(=O)(=O)c2ccc(C)cc2)c2ccccc2C1=O (stereo not given)	90% (active)
O=C(C[n+]1ccccc1)c1ccc2ccc3ccc(Cl)cc3c2c1	67% (inactive)

same assay, conditions: S. cerevisiae rad50 strain growth inhibition; at 50.0 µM; hits give high values

SMILES	growth inhibition
CC(C)c1ccc2c(c1)CC[C@@H]1[C@](C)(CO)CCC[C@]21C	34.8% (inactive)
O=c1c2ccccc2ncn1Cc1ccccc1[N+](=O)[O-]	-31.8% (inactive)
O=C(NO)C(=O)Nc1cc(Cl)ccc1Cl	86.8% (active)
CCCCCCCCCCCCOC(=O)C[n+]1cccc(C(=O)Nc2ccccc2)c1	99.2% (active)
O=C1C=CC(=O)c2ccc(=O)ccc21	22.6% (inactive)
Cn1c(=O)nc2n(-c3ccc(Cl)cc3)c3cc(Cl)ccc3nc-2c1=O	20.6% (inactive)
Clc1ccc(CN2COc3c(ccc4ccccc34)C2)cc1	88.8% (active)
C1CCN(c2nc(N3CCOCC3)c3[nH]c(N4CCCCC4)nc3n2)CC1	35% (inactive)
O=C1c2ccccc2-c2cc([N+](=O)[O-])c([N+](=O)[O-])cc21	93.2% (active)
CCC[CH2][Sn]([CH2]CCC)([O]C(=O)Cc1ccc(F)cc1)[O]C(=O)Cc1ccc(F)cc1	86.7% (active)
ClCc1ccc2oc3ccccc3c2c1	30% (inactive)
O=C1Oc2ccccc2C(=O)/C1=C/N1C(=O)/C(=C/c2ccc([N+](=O)[O-])cc2)SC1=S	82.5% (active)
COC1=CC(=O)c2ncc(Cl)cc2C1=O	96% (active)
CN(C)c1ccc(C(c2ccc(N(C)C)cc2)c2ccc3c(c2)OCO3)cc1	95% (active)
CC(C)(C)OC(=O)CSC#N	67.3% (inactive)
CN=c1ss/c(=N\C(=S)N(C)C)n1-c1ccccc1	-17.1% (inactive)
CCCCCCCCCCCCCCCBr	10.7% (inactive)
O=c1c2ccccc2[nH]c2c1[nH]c1ccccc12	37% (inactive)
COc1cc(/C=C/c2cc[n+](C)cc2)ccc1O	26.1% (inactive)
COc1cc(C2c3cc4c(cc3C(OC3CCCCO3)C3COC(=O)C23)OCO4)cc(OC)c1OC (stereo not given)	31.9% (inactive)

SMILES	growth inhibition
O=S(=O)(N/N=C/c1ccc(Cl)cc1Cl)c1ccccc1	-19.3% (inactive)
Cc1ccc(C(=O)/C(Cl)=N/O)cc1	98.8% (active)
Cc1ccnc(NS(=O)(=O)c2ccc(N=Cc3c4ccccc4nc4cc(Cl)ccc34)cc2)n1	99.4% (active)
COc1cc(CCN=Cc2cc(Cl)cc(Cl)c2O)c([N+](=O)[O-])cc1OC	58.8% (inactive)
COc1ccc(C(C)c2cc3c(cc2OC/C(C)=N/NC(N)=O)OCO3)cc1 (stereo not given)	74.4% (active)
C/C(CCC1CCc2ccccc2C1)=N\NC(N)=O (stereo not given)	32.2% (inactive)
Cc1nc(C(N)=S)sc1C(=O)CC(=O)C(=O)Nc1nc2ccccc2[nH]1	-7.35% (inactive)
Clc1ccc([O][In]([O]c2ccc(Cl)cn2)[O]c2ccc(Cl)cn2)nc1	68.2% (inactive)
Cc1ccc(S(=O)(=O)C(=S)Sc2ccccc2)cc1	45.5% (inactive)
Fc1ccc2[nH]ccc2c1	55.5% (inactive)
C(=C/c1ccccc1)/C=N/Nc1ccccc1	-15.8% (inactive)
O=S1(=O)CC2C1C1(Cl)OC2(Cl)c2ccccc21 (stereo not given)	75.2% (active)
CCCNC(=O)C(=O)NNc1ccccc1	66.8% (inactive)
C/C(=N/O)c1cccc(C(F)(F)F)c1	7.15% (inactive)
COC1=CC(=O)c2c(O)c3c(c(O)c2C1=O)OC1(Oc2c(cc4cc(C)oc(=O)c4c2O)CC1O)C3O (stereo not given)	91.1% (active)
CC(C)C1/C(=N/O)CC(c2ccccc2)N(N=O)C1c1ccccc1 (stereo not given)	82.3% (active)
Cc1c(N)nc(C2CC(=O)N2CC(N)C(N)=O)nc1C(=O)NC(C(=O)NC(C)C(O)C(C)C(=O)NC(C(=O)NCCc1nc(-c2nc(C(=O)NCCCNC3CCCC3)cs2)cs1)C(C)O)C(OC1OC(CO)C(O)C(O)C1OC1OC(CO)C(O)C(OC(N)=O)C1O)c1cnc[nH]1 (stereo not given)	92.2% (active)
CCOC(=O)C1(Br)CCN(S(=O)(=O)c2ccc(C)cc2)c2ccccc2C1=O (stereo not given)	96.5% (active)
O=C(C[n+]1ccccc1)c1ccc2ccc3ccc(Cl)cc3c2c1	59.1% (inactive)
